Screening results: PubChem, The Scripps Research Institute Molecular Screening Center
A selection: hits, their analogues and other compounds. The true share with any hit is near 3.3%.
TLR9-MyD88 block: inhibitors of TLR9-MyD88 association in cells, primary screen, cell-based, CHO, BLA complementation, fluorescence; Toll-like receptor 9 (Homo sapiens) + Myeloid differentiation primary response protein …; CCF4 FRET ratio; inhibition, % at 4.98 µM; 0.21% of 340,000 active; AID 504734, 2011;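 active = inhibition above the mean over all tested compounds plus 3 SD, cut at about 21% in these data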;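 also: 0% = DMSO only wells and 100% = clavulanate BLA inhibitor control wells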
PRMT1 inh: PRMT1 methyltransferase inhibitors, primary screen, biochemical, fluorescence polarization. recombinant PRMT1, activity-based probe fluorescence polarization. inhibition, % at 2.79 µM. 1.3% of 370,000 active;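 active = inhibition above about 21% made by adding two undisclosed values, limit read from the data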
NOD2 RIPK2 PPI: NOD2-RIPK2 binding disruptors in cells, primary screen, fluorescence, CHO cells, BLA complementation | Receptor-interacting serine/threonine-protein kinase 2 (Homo sapiens), O43353 | CCF4 ratio | inhibition, % at 4.98 µM | 0.38% of 360,000 active | AID 624267, 2012; in the data active = inhibition above about 21%;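 also: 0% = vehicle only and 100% = reference blocker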
rCAG RNA binder: binders of r(CAG) RNA repeats, primary screen, biochemical, fluorescence; r(CAG) RNA repeat, TO-PRO-1 dye displacement fluorescence; inhibition, % at 3 µM; 1.3% of 370,000 active; AID 651821, 2012;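 active = inhibition above the plate cutoff, the mean of all test compounds on that plate plus 3 SD, cut at about 35% in these data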;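 also: 0% = DMSO alone and 100% = 100 µM mitoxantrone as full dye displacement; higher means more dye released from RNA so lower well fluorescence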
TLR4-MyD88 BLA: inhibitors of TLR4-MyD88 association in cells, primary screen, cell-based, HeLa CL3-4, BLA complementation, FRET ratio | Toll-like receptor 4 (Homo sapiens) + Myeloid differentiation primary response protein … | AID 861, 2007 | HeLa CL3-4 TLR4/MyD88 BLA complementation | inhibition, % at 8.4 µM | 0.18% of 200,000 active; in the data active = inhibition above about 25%;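 also: 0% = vehicle and 100% = reference inhibitor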
ABHD5-PLIN5 inh: ABHD5-PLIN5 interaction inhibitors, primary screen, cell lysate, split luciferase complementation, luminescence; 0.78% of 360,000 active; Perilipin-5 (Homo sapiens) + 1-acylglycerol-3-phosphate O-acyltransferase ABHD5 (Homo …; Split G. princeps luciferase complementation, 4 h; inhibition, % at 4 µM;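 active = inhibition above the mean inhibition across every tested compound plus 3 SD, cut at about 22% in these data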;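 also: 0% = DMSO only wells and the 100% control is not disclosed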
* hit, by the source's call; nt = no result given.

SMILES | TLR9-MyD88 block | PRMT1 inh | NOD2 RIPK2 PPI | rCAG RNA binder | TLR4-MyD88 BLA | ABHD5-PLIN5 inh
COc1ccccc1OCC(=O)Nc1ccc(S(=O)(=O)Nc2onc(C)c2C)cc1 | 12 | 5 | 0 | 13 | nt | -1
CN(CCO)c1ccc(C=NNc2ccc([N+](=O)[O-])cc2S(=O)(=O)Nc2ccccc2C(=O)O)cc1 | nt | 14 | 16 | 91* | nt | 4
Cc1ccc(S(=O)(=O)N2C[C@H]3n4c(=O)ccc(=O)n4C[C@H](OC(=O)NCc4ccccc4)[C@@]3(O)C2)cc1 | 0 | -1 | 0 | 3 | nt | 19
COC(=O)[C@]12C[C@H](CC(=O)NCc3ccc(OC)c(OC)c3)C(=O)N(Cc3ccc(Cl)cc3Cl)C1=C[C@H](COCc1ccccc1)O[C@@H]2C | nt | -2 | nt | 9 | nt | nt
Cc1c(N2C(=O)/C(=C3/C(=O)N(C)c4ccccc43)SC2=S)c(=O)n(-c2ccccc2)n1C | -2 | 4 | -7 | 1 | -6 | -5
O=C(NCCN1CCCC1=O)C1CCC(=O)N(CCc2cccc(F)c2)C1 (configuration not stated) | 2 | 3 | -8 | -5 | nt | 6
CC1(C)CC(=O)C=C(c2ccccc2F)C1=O | nt | -1 | nt | 4 | nt | nt
Cc1c(CCC(=O)NCCCCCC(=O)O)c(=O)oc2cc3occ(-c4ccccc4)c3cc12 | -8 | -6 | -7 | 10 | nt | 5
CC(C)N1CC2(CC(c3ccccc3C(F)(F)F)=NO2)CN1C(=O)c1ccc(C(C)(C)C)cc1 (configuration not stated) | -2 | 6 | -12 | -2 | nt | -1
O=C(NC1CCCC1)c1nc(-c2ccco2)oc1-c1ccccc1 | nt | 2 | -7 | 35* | nt | -9
CC(C)(C)c1ccc(C(=O)NCc2nnc(SCC(=O)NC3CCCCC3)o2)cc1 | -1 | 21* | 7 | -6 | nt | -5
O=C(O)/C=C\C(=O)Nc1ccccc1C#Cc1ccc(Br)cc1 | -5 | 22* | -3 | 6 | -4 | -8
COC1(OC)C(/C=C/c2ccc(C)cc2)C(C#N)(C#N)C1(OC)OC (configuration not stated) | 0 | 3 | 0 | 0 | 0 | 22*
CCOc1ccccc1N1CCN(Cc2cccc(OC)c2O)CC1 | -7 | -1 | -1 | -4 | -11 | 10
COc1ccc(NCc2nnc(SCC(=O)Nc3ccccc3OC)o2)cc1 | -1 | 22* | -3 | 3 | -3 | -10
Cc1ccc(NC(=O)C2(C)CCN2Cc2cccc3c2OCO3)cc1O (configuration not stated) | nt | 2 | -2 | 5 | nt | -9
Cc1ccc(S(=O)(=O)NCC2CCN(C(=O)C(=O)c3cccs3)CC2)cc1 | nt | 4 | nt | 1 | nt | nt
Cc1ccc(/C=C/C(=O)NCc2ccccn2)o1 | -1 | 21* | 2 | 9 | -18 | 8
O=C1c2ccccc2NC(c2ccc(-c3ccc(Br)cc3)o2)N1O (configuration not stated) | 5 | 1 | 10 | 13 | 0 | 2
CC(CC(=O)O)Nc1ccccc1O (configuration not stated) | -3 | 23* | -2 | 1 | -16 | -7
COc1ccc2cc(C(=O)N/N=C/c3sc4ccccc4c3O)ccc2c1 | 19 | 25* | -3 | 33 | 10 | -2
COC(=O)c1ccc2nc(-c3ccccc3)c(Cc3ccsc3)n2c1 | nt | 3 | -6 | 6 | nt | 6
CC(C)(C)[C@H]1C=C(C(=O)O)O[C@@H](OCc2ccc(CO)cc2)C1 | 7 | 0 | -1 | 2 | nt | -2
Clc1ccccc1N/N=C/c1ccc2c(c1)OCO2 | 3 | 2 | 1 | 2 | 0 | -12
Cc1cc(NS(=O)(=O)c2ccc(NC(=O)/C=C/c3ccco3)cc2)nc(C)n1 | -4 | 24* | 10 | 13 | nt | -1
SMILES | TLR9-MyD88 block | PRMT1 inh | NOD2 RIPK2 PPI | rCAG RNA binder | TLR4-MyD88 BLA | ABHD5-PLIN5 inh
Cc1cccc(OCC(=O)N(Cc2ccco2)C2CCS(=O)(=O)C2)c1C (configuration not stated) | -3 | -1 | -8 | 0 | nt | 4
CCN(CC)c1ccc(NS(=O)(=O)c2ccc3c(c2)oc(=O)n3C)c(C)c1 | 3 | 25* | -1 | 7 | 1 | -10
CC(C)C[C@@H](CN1CCC[C@H]1CN1C(=O)C(=O)NC[C@@H]1Cc1ccc(O)cc1)N1C[C@H](Cc2ccc(O)cc2)N(CC2CCCCCC2)C(=O)C1=O | nt | -1 | -3 | 17 | nt | -6
CC1CCCCC1N(C)C1CCN(C(=O)CNC(=O)/C=C/c2cccc(Cl)c2)CC1 (configuration not stated) | 2 | 22* | -10 | -2 | nt | 6
CN(C)C1=NCC(CSC(=N)N)S1 (configuration not stated) | 1 | 25* | -1 | 2 | 4 | -7
Cc1cc(C(=O)O)ccc1-c1ccc(/C=C2\SC(=O)N(CC(=O)Nc3ccc4c(c3)OCO4)C2=O)o1 | -1 | 10 | -11 | 11 | nt | -10
O=C1c2ccccc2C(=O)N1c1ccc(Cl)cc1 | nt | nt | nt | nt | -8 | nt
O=C(NC(Cc1ccccc1)C(=O)O)/C(=C\c1ccco1)NC(=O)c1ccccc1Br (configuration not stated) | 11 | 24* | -3 | 22 | 1 | 3
C/C=C/C=C\C(=O)Nc1cccc(C2=NOC3(C2)C[C@@H](C(N)=O)N(C(=O)c2cc([N+](=O)[O-])cc([N+](=O)[O-])c2)C3)c1 (some centres not stated) | -8 | 23* | -1 | 21 | nt | -1
CCc1nc2ccc(C(=O)NCc3ccc4c(c3)OCO4)cn2c1N(C)Cc1cccs1 | nt | -2 | 5 | 2 | nt | 6
Cc1ccc(C(=O)Nc2cccc3ccccc23)cc1 | 1 | 3 | 2 | -1 | nt | 3
COC(=O)c1ccc(=O)c2nc3/c(=C/O)c(O)cc(=O)c3[nH]c12 | 0 | 29* | -8 | 69* | nt | 3
Cc1ccc(NC(=O)CN2CCN(C(=O)c3ccco3)CC2)cc1S(=O)(=O)N(C)C | -14 | 2 | -10 | 1 | nt | 0
O=C(/C=C/c1ccco1)NC(=S)Nc1cc(-c2nc3ccccc3s2)ccc1Cl | 2 | 14 | -2 | 46* | -22 | 11
O=C(CSC(=S)N1CCCC1)NCC(=O)Nc1ccc(F)c(F)c1 | -4 | 2 | 2 | -3 | nt | 8
